Source: PubChem (National Center for Advancing Translational Sciences (NCATS))
HT1080 IDH1KD tx: kills HT-1080 cells with IDH1 knockdown; HT-1080 IDH1 knockdown viability, ATP luminescence, 48 h; Potency, µM (highest dose often 46.1 µM), actives largely listed as cytotoxic; 360,000 tested, 2% active; AID 686971
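CellTiter-Glo luminescence after 48 h compound exposure at 37 degrees C of IDH1-knockdown HT-1080 cells in 5% FBS RPMI. %Activity scaled between DMSO wells and cell-free media wells, with curves fitted and assigned curve classes.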
HT1080NT lethal: kills 2HG-producing HT-1080-NT fibrosarcoma cells | Potency, µM (series often up to 46.1 µM), most hits filed as cytotoxic | 360,000 tested, 1.6% active | HT-1080-NT fibrosarcoma viability, CellTiter-Glo ATP luminescence, 48 h;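 also: NT is the 2HG producing partner of a matched IDH1 knockdown line; nearly all actives have a fitted effect of over 55% in size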
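HT-1080-NT; 750 cells/well; 5% FBS RPMI; 48 h compound, 37 degrees C; CellTiter-Glo luminescence; curve fitting and curve-class assignment.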
TDP1 cell noCPT: qHTS for Inhibitors of human tyrosyl-DNA phosphodiesterase 1 (TDP1): qHTS in cells in absence of CPT; DT40 Tdp1-/- hTDP1 cells, no CPT, ATP luminescence, 48 h; Potency, µM (titrated, usually from 46.2 µM), usual class: inhibitors; 420,000 tested, 15% active; AID 686978, 2013; also: nearly all actives have a fitted effect of over 55% in size
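Chicken DT40 Tdp1-/- cells stably complemented with human TDP1 were seeded at 400 cells/well with DMSO in place of 20 nM camptothecin. After compound pinning, cells grew at least 48 hr at 37 °C; viability read by CellTiter-Glo luminescence.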
uPA surface inh: cell surface uPA generation inhibition; cell surface uPA generation assay, qHTS; Potency, µM (doses to about 38.3 µM), most hits filed as inhibitors; 330,000 tested, 0.31% active; AID 540303; active = well fitted inhibition curve with a large enough effect; inconclusive = small, poorly fitted or top-dose-only effect; inactive = no such curve, though single readings can be large or run the other way; tested in mouse RAW 264.7 cells; also: nearly all actives have a fitted effect of over 55% in size
TDP1 cell CPT: DT40-hTDP1 cell growth loss with CPT. Potency, µM (titrated, usually from 46.2 µM), hits mostly inhibitors. AID 686979. 420,000 tested, 12% active. chicken DT40 Tdp1-/-;hTDP1 cells + 20 nM CPT, ATP luminescence, 48 h; also: nearly all actives have a fitted effect of over 55% in size
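Cell growth measured by CellTiter-Glo luminescence after a minimum 48 h, 37 C compound exposure with 20 nM CPT in Tdp1-knockout DT40 cells stably expressing hTDP1, seeded 400/well; qHTS titration format.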
IL-1B inflam inh: inhibitors of inflammasome signaling (IL-1 beta secretion) | activity change, % at 57.5 µM | 360,000 tested, 4.7% active | THP-1 LPS/ATP IL-1B secretion, AlphaLISA, 16 h; hits give low values; in the data active = activity change below about -50%; inconclusive = mostly about -30% to -49%
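THP-1 cells pretreated 1 hr with compounds (up to 57.5 uM final), then stimulated with LPS (250 ng/mL final) plus ATP (1.25 mM final); secreted IL-1B measured by AlphaLISA after 16 hr, decreased signal indicating inhibition.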
Hits are given with their value; ! = repeats disagree. A selection: hits, their analogues and other compounds. The true share with any hit is near 19%. Unless noted, calls follow the shape of the dose curve; as a rule, active = well fitted curve in the direction sought with a large enough effect; inconclusive = small, poorly fitted or top-dose-only effect, or another doubt; inactive = no such curve, though single readings can be large; an effect the other way counts as inactive or inconclusive.

How did CCSc1nc2c([nH]c3ccccc32)c(=O)n1CC do in these assays?
TDP1 cell noCPT: inactive; TDP1 cell CPT: inactive

How did CCc1ccc(NC(=O)CSc2nc3ccccc3nc2Cc2ccc(C)cc2)cc1 do in these assays?
TDP1 cell noCPT: 16µM; TDP1 cell CPT: inconclusive

Results for COc1cc(NC(=O)[C@@H](NC(=O)N2CCn3c2nc2ccccc23)C(C)C)cc(OC)c1 ?
HT1080 IDH1KD tx: inactive; HT1080NT lethal: inactive; TDP1 cell noCPT: inactive; uPA surface inh: inactive; TDP1 cell CPT: inconclusive; IL-1B inflam inh: inconclusive

How did CCOc1ccc(NC(=O)c2noc3c2CSc2ccccc2-3)cc1 do in these assays?
TDP1 cell noCPT: inactive; TDP1 cell CPT: inactive

Results for COc1ccc(CCn2c(C)cc(C(=O)CSc3nc(N)cc(=O)[nH]3)c2C)cc1 ?
HT1080 IDH1KD tx: inactive; HT1080NT lethal: inconclusive; TDP1 cell noCPT: 12µM; uPA surface inh: inactive; TDP1 cell CPT: 12µM; IL-1B inflam inh: inactive

Results for CN(C)CCNC(=O)c1ccc(-c2cnn(C)c2)c2ccoc12 ?
HT1080 IDH1KD tx: inactive; HT1080NT lethal: inconclusive; TDP1 cell noCPT: inactive; TDP1 cell CPT: inactive; IL-1B inflam inh: inactive

How did CNC(=S)N/N=C/c1c(C)nn(-c2ccc(F)cc2)c1Cl do in these assays?
HT1080 IDH1KD tx: inactive; HT1080NT lethal: inactive; TDP1 cell noCPT: 15µM; uPA surface inh: inactive; TDP1 cell CPT: inconclusive; IL-1B inflam inh: inactive

What do the screens show for `CC(C)(C)[C@H]1CCC(=O)N([C@H](CN=[N+]=[N-])Cc2ccccc2)CC1`?
HT1080 IDH1KD tx: inactive; HT1080NT lethal: inactive; TDP1 cell noCPT: 20µM; uPA surface inh: inactive; TDP1 cell CPT: 14µM; IL-1B inflam inh: inactive

Results for Cc1cccc(N2CCN(c3nc(C)cc(C)c3C#N)CC2C)c1 (centres undefined) ?
HT1080 IDH1KD tx: inactive; HT1080NT lethal: inactive; TDP1 cell noCPT: inconclusive; uPA surface inh: inactive; TDP1 cell CPT: inactive; IL-1B inflam inh: inactive

What do the screens show for `C=C1C(=O)O[C@@H]2[C@H]1[C@@H](OC(=O)/C(C)=C/C)C/C(C)=C\C(=O)/C=C(\C)[C@@H]2O`?
HT1080 IDH1KD tx: inconclusive; HT1080NT lethal: inconclusive; TDP1 cell noCPT: 2.1µM; uPA surface inh: inconclusive; TDP1 cell CPT: 1.5µM; IL-1B inflam inh: -102

How did O=C(COc1ccc2ccccc2c1)Nc1ccc(Br)cc1C(=O)O do in these assays?
HT1080 IDH1KD tx: inactive; HT1080NT lethal: inactive; TDP1 cell noCPT: inactive; uPA surface inh: inactive; TDP1 cell CPT: inactive; IL-1B inflam inh: inactive

What do the screens show for `CC(=O)N/C(=C\c1ccccc1)C(=O)OCC(=O)NC(C)C12CC3CC(CC(C3)C1)C2` (centres undefined)?
HT1080 IDH1KD tx: inactive; HT1080NT lethal: inactive; TDP1 cell noCPT: 21µM; uPA surface inh: inactive; TDP1 cell CPT: 15µM; IL-1B inflam inh: inconclusive

How did CCc1ccccc1N(c1nc(-c2ccc(OC)c(OC)c2)no1)c1nc(-c2ccc(OC)c(OC)c2)no1 do in these assays?
TDP1 cell noCPT: inactive; TDP1 cell CPT: inactive

What do the screens show for `Cc1cccc(C)c1NC(=O)c1csc2c1CCCC2`?
TDP1 cell noCPT: 5.2µM; TDP1 cell CPT: 3.7µM

Results for O=C(O)c1ccccc1C(=O)N1CCN(c2cccc(Cl)c2)CC1 ?
HT1080 IDH1KD tx: inactive; HT1080NT lethal: inactive; TDP1 cell noCPT: inactive; uPA surface inh: inactive; TDP1 cell CPT: inactive; IL-1B inflam inh: inactive

Results for Cc1nn(-c2ccccc2)c(Cl)c1/C=N/NC(N)=O ?
HT1080 IDH1KD tx: inactive; HT1080NT lethal: inactive; TDP1 cell noCPT: inactive; uPA surface inh: inactive; TDP1 cell CPT: inactive

How did Cc1ccc(S(=O)(=O)c2c(N)n(-c3ccccc3)c3nc4ccccc4nc23)cc1 do in these assays?
HT1080 IDH1KD tx: inactive; HT1080NT lethal: inactive; TDP1 cell noCPT: inconclusive; uPA surface inh: inactive; TDP1 cell CPT: inconclusive; IL-1B inflam inh: inconclusive

What do the screens show for `CC(=O)C(Sc1ncnc2sc3c(c12)CCCC3)C(C)=O`?
HT1080 IDH1KD tx: inactive; HT1080NT lethal: inconclusive; TDP1 cell noCPT: inconclusive; uPA surface inh: inactive; TDP1 cell CPT: 13µM; IL-1B inflam inh: inactive

Results for CCOc1cc(CN2CCCC(N3CCN(c4ccc(F)cc4)CC3)C2)ccc1OC (centres undefined) ?
HT1080 IDH1KD tx: inactive; HT1080NT lethal: inactive; TDP1 cell noCPT: inconclusive; uPA surface inh: inconclusive; TDP1 cell CPT: 16µM; IL-1B inflam inh: inactive

Results for NC(c1csc(Nc2cnccn2)n1)C1CCCCC1 (centres undefined) ?
HT1080 IDH1KD tx: inactive; HT1080NT lethal: inactive; TDP1 cell noCPT: inactive; TDP1 cell CPT: 23µM; IL-1B inflam inh: inactive

What do the screens show for `O=C(O)C(CCCCNS(=O)(=O)c1ccc(F)cc1)NS(=O)(=O)c1ccc(F)cc1` (centres undefined)?
HT1080 IDH1KD tx: inactive; HT1080NT lethal: inactive; TDP1 cell noCPT: inactive; uPA surface inh: inactive; TDP1 cell CPT: inactive; IL-1B inflam inh: inactive

How did CSc1ncc(C(=O)Nc2ccccc2C(=O)c2ccccc2)c(C)n1 do in these assays?
TDP1 cell noCPT: inactive; TDP1 cell CPT: inactive

Results for Cc1nc(Cc2nnc(SCC(=O)N3CC(=O)Nc4ccccc43)o2)cs1 ?
HT1080 IDH1KD tx: inactive; HT1080NT lethal: inactive; TDP1 cell noCPT: inactive; uPA surface inh: inactive; TDP1 cell CPT: inactive; IL-1B inflam inh: inactive

What do the screens show for `Cc1cc(C(C)(C)C)cc(C)c1Cn1c2[n+](c3ccc(C(F)(F)F)cc31)CCCCC2`?
HT1080 IDH1KD tx: inconclusive; HT1080NT lethal: 15µM; TDP1 cell noCPT: 1.8µM; uPA surface inh: inactive; TDP1 cell CPT: 2.1µM; IL-1B inflam inh: -108

How did COc1ccc(-n2nc3cc(C)c(NC(=O)c4ccc(-c5ccc(Cl)cc5)o4)cc3n2)cc1 do in these assays?
TDP1 cell noCPT: inactive; TDP1 cell CPT: inactive

What do the screens show for `Cn1c(=O)c2c(nc(SCCN3CCOCC3)n2Cc2cccc3ccccc23)n(C)c1=O`?
HT1080 IDH1KD tx: inconclusive; HT1080NT lethal: inactive; TDP1 cell noCPT: 5.2µM; TDP1 cell CPT: 8.2µM; IL-1B inflam inh: inactive
